# Source: the supplement of paper PMC11417369
# ± gives the standard deviation of the averaged measurements. The full ranking holds about 25,000 sequences; the median of “ln(normalized median fluorescence intensity)” is about 7.9, and the highest 2% start at about 11. The sample as a whole holds a higher share of the highest values than the screen did.
# Test system: PfAP2-I AP2 domain 3 (GST-tagged)
# Experiment: gcPBM binding intensity (ln(normalized median fluorescence intensity)); higher = stronger DNA binding
# How it was run: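 The highest Masliner-normalised natural-log median intensity across replicate spots of either probe orientation is reported as binding intensity. GST-tagged P. falciparum DNA-binding domains expressed in E. coli were applied for 1 h to an Agilent 4 × 180k array of primer-extended double-stranded 36-bp intergenic genomic probes plus negative controls, and bound protein was detected with Alexa488 anti-GST antibody and scanned at 488 nm.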
row,Sequence,gcPBM binding intensity (ln)
1,AAATAATTAGAAATAGTGCACATAATTAAGGGATAC,11.5 ± 0.31
2,ACTATTAAGAATAAAGAAATATGTAATTGTATTTAA [CACACA_negctrl_site516],7.43 ± 0.59
3,ACATTAAAAAATTGTTTGCACTATATAAAATATTAA [GTGCAC_site9728],9.86 ± 0.28
4,AATATAAGGATATATACACACATAAATACATACATA [CACACA_site7859],7.67 ± 0.59
5,AAAGAAGGGAAACACACACACACACCCACAAAAAAA [CACACA_site3766],8.17 ± 0.21
6,GTATAAAAGTAACTAGTGCATTACATATGAATAAAA,11.4 ± 0.6
7,ACTTTTTATTTTTTACTATATATATATATATATATG [TGCATGCA_negctrl_site463],8.31 ± 0.44
8,TGTTAAAATTATTTGGTGCACTTGTTTTACCTTATT,10.8 ± 0.48
9,TAAATTTATGGACACACACACATATATATATATATA [CACACA_site4620],9.45 ± 0.35
10,TTATATTAATTTTGTTGTACTATTTGTGCATTAAAT [XGTACX_site4790],11.1 ± 0.78
11,AATATTTTATATGTAGTGCATTACTATAGGATTTAT [GTGCAC_site9424],11.4 ± 0.74
12,AAAAAAAAAAAAAAAGTGCATATATAAATATTGTAT [GTGCAC_site9459],10.1 ± 0.18
13,ACTTATTGTGGTTTTGCATGTAGCATTTTTACATAC [TGCATGCA_site247],8.62 ± 0.91
14,TAATAATCAAGTTAACGTACAAAATCATCTATAGAA [XGTACX_site5921],8.03 ± 0.13
15,GGTATTTTCACATATAGTACACAAAAATAAAATAAA [XGTACX_site2139],8.48 ± 0.099
16,ATAAAAATGGATGAATATAAAAAAAAAAAAATATAT [CACACA_negctrl_site182],7.74 ± 0.59
17,AGAATTAAAATAAAGGTGCATTTTTTTGTTTCATGT,9.94 ± 0.23
18,AAAAGGAGAAATATTGCACACGTGCAAAATGGTATG [CACACA_site4300],11.3 ± 0.085
19,CGATTTTTTAAGTTTGTGCACTTAAAAACTATAACA,10.9 ± 0.54
20,AAAAAAATTACGCAAGTGCATATAATTTAACAAAAA,9.625 ± 0.007
21,AAGAAAATATAAAATGCACACTATAAATTGTATATA [CACACA_site7928],8.73 ± 0.014
22,GGTTAAAAAAAGCATACACACTATCCTCTTTGCTCT [CACACA_site7246],7.9 ± 0.65
23,TATAAATTAAAATCAGTGCATATTTTGAAAAACCTC,9.19 ± 0.41
24,CAATTTATTATATATGTGCACATATAATTTTACAAA,9.59 ± 0.24

row,Sequence,gcPBM binding intensity (ln)
1,ATTTTACATATTTGCACACATATATTTAAATACATA [CACACA_site4627],9.85 ± 0.28
2,TTTTATTGTTTTTTTTTTTTTTCTTTTTTTTTTTTT [CACACA_negctrl_site1094],7.91 ± 0.46
3,ACCATATAATTTTTTTGTACATAATGATTTTTTTTT [XGTACX_site1104],7.99 ± 0.45
4,TCAACATTTAAAAATAGTACTCATAAACCTTTCGAA [XGTACX_site4111],7.42 ± 0.46
5,ACCTTATTTAGTTATAGTACACAAAGTATTAAACAT [XGTACX_site8418],8.46 ± 0.46
6,ATTATGCACCAACACACACACACACTCCTAAAAAAT [CACACA_site8822],11.4 ± 0.95
7,ATTTTAAAAAGGATAGTGCAAATGTTAAAATAGGAC,10.6 ± 0.3
8,TTTATTCAAGGAATAGTGCATAATAATAAGTATTAT,11.2 ± 0.62
9,TTTTCTTGGTTCAGTGTGCACTTATATATATATATA,10.3 ± 0.2
10,GATTATTTCTAAAAAGTGCATATTTAAAAATCTCCT,9.815 ± 0.035
11,ATTTTTTCTAATGGGTGTACTGAAACGTATTTTATT [XGTACX_site6573],8.16 ± 0.58
12,ACGTGTATTTATTTAGTGCACTTTATATTTTTTCTT [GTGCAC_site9426],11.5 ± 0.28
13,GTCAACTTGTGATAAGTGCATATATATAATAAAATG,9.875 ± 0.078
14,TAAAAAAAAAAGTATACACACTTCTTAATGTCAACA [CACACA_site4818],7.36 ± 0.46
15,TCAATTTGGAACGGTATGCACTAATTTTATATTTTT,9.02 ± 0.19
16,AAAAATAGGAACCAATATCCAACGTGACTTTATAAT [CACACA_negctrl_site1011],7.68 ± 0.81
17,TTTTTTTTTTTTAATGCACACAGTGAACTTTTACTT [CACACA_site3567],11.3 ± 0.36
18,TATATATATTTTTGTGTGCACTATAATATGAAAATA,11.4 ± 0.45
19,CATAAAAATGGATACACACACATAATATATATATAT [CACACA_site3619],9.08 ± 0.11
20,CTAAATTATAGATCAGTGCAATTTAATATGAGTCCA,8.91 ± 0.22
21,ATTTATTTGAAGAATTGTACTAAATTATATAGCGGT [XGTACX_site4998],7.94 ± 0.49
22,TATTGACATATATTAGTGCAATAATGAAATCAAGTA,10.9 ± 0.43
23,ATGTCAAATTTTTGTGCACACATATATAGTTATTAT [CACACA_site2242],10.78 ± 0.028
24,AATGAGAATTTTATTACACACTTTAATATATTTTCA [CACACA_site784],7.7 ± 0.53

row,Sequence,gcPBM binding intensity (ln)
1,TTTTTGTGCATTGATTGTACTTTCTAGGATTATTAA [XGTACX_site7070],10.16 ± 0.049
2,TTTTAGTTAATTCATGCATGTAAAGTTTTATTTATA [TGCATGCA_site252],7.72 ± 0.54
3,CGTATATCACCAACTAGTACATATAAATAAATAAAT [XGTACX_site8837],7.92 ± 0.5
4,CAGTTGTTAATTTGTGTGCACCAAATATTATACATA,11 ± 0.33
5,TATTGGATCACACAAAAATGTATAAATAAATAGAAA [TGCATGCA_negctrl_site490],7.7 ± 0.61
6,GCTATTAATTTATAAGCACACAATATAAATATATAT [CACACA_site2251],8.46 ± 0.057
7,ATATATTTGATAAGAGTGCACAAATACATACATACA [GTGCAC_site9704],10.94 ± 0.071
8,TGTGCCCAAAATTATGCACACACCTAAAATTAATTT [CACACA_site2914],10.3 ± 0.4
9,CAAATATACATATGTAGTACATGTTGTAGATAATTT [XGTACX_site2790],8.01 ± 0.5
10,ATATTATAATTGAAGGTGCAAAATGTAATATAGATA [GTGCAC_site9661],10.9 ± 0.49
11,ATTAATATATAACGTGCACACACACCGTTACGTATG [CACACA_site8543],10.3 ± 0.35
12,GAATATGTAAAGAAAGGTACACATGAAAATATGTGT [XGTACX_site446],7.71 ± 0.66
13,TAATTAGATTATTTTTGTACATATTATTATAGGTTA [XGTACX_site2077],7.59 ± 0.26
14,AGATATTTATTGAGTGCATGTTATAAAGGGAAAAAA [TGCATGCA_site88],9.04 ± 0.17
15,AATATTGTTCACAAGGTGCTTTTTATTCATACTAAT,8.86 ± 0.18
16,TATAAGAGGATATATACACACAAAAATATGTACAGT [CACACA_site6885],7.92 ± 0.52
17,ATATTATATCTAATCGTGCACAACTGTACATTTGTC,10.5 ± 0.12
18,TAAAATTTGTACATAGTGCAATTTTTTTTTTTTTTT,9.81 ± 0.099
19,TAATTGATTCTTCACCGTACTCACACATATATATAT [XGTACX_site6530],8.99 ± 0.085
20,ATCCTTTATAAATAAGTGCATATAAAAAATAATATT [GTGCAC_site9759],10.1 ± 0.3
21,TTCAAAATAAAAAATTCACACACATATATATATATA [CACACA_site8653],9.28 ± 0.39
22,AAAAAAAAAAAACACACACACACACCGATACATACA [CACACA_site8849],7.92 ± 0.45
23,CATTAACAAATAAATGCACACATATATATAAATAAT [CACACA_site7892],9.51 ± 0.35
24,TTTAATTTATATTTTGTGCACATCTTATTATATATA [GTGCAC_site9630],10.5 ± 0.21

row,Sequence,gcPBM binding intensity (ln)
1,TTGTTAATAAAAATATTGGAAAGTTTATAAAATTTT [CACACA_negctrl_site1487],7.53 ± 0.52
2,TTTTGGCTTCTAATATTATACAAAATGGTAAGGAAA [TGCATGCA_negctrl_site169],7.94 ± 0.4
3,AAAATATAATATAATGCACACATAAAACAAAAAAAA [CACACA_site8989],10.7 ± 0.67
4,TCTATTAATTAATATACACACATTATATATATATAT [CACACA_site8815],9.375 ± 0.049
5,TTGTATGCTTCCCGACTACATTATGCCATAAATGTA [TGCATGCA_negctrl_site136],7.92 ± 0.49
6,ATAAACATCTAGTGCTGTACACAATTTGATTTTTTT [XGTACX_site3110],8.9 ± 0.31
7,TTTTTTATTTTGTGCACACACATAAAAATATAAATA [CACACA_site6497],11.01 ± 0.042
8,AATAATATATATATATATATATATAGATATGTATAT [GTGCAC_negctrl_site653],8.04 ± 0.25
9,ATAACAAAAAAAAAGGTGCTACAAAATGAATAAAAA [GTGCAC_site9659],9.12 ± 0.3
10,AATATATAATATATATGTACTTATATATAAAAGATA [XGTACX_site7635],7.8 ± 0.21
11,TTCGCCCTAAATAGAGTGCATTATATATATTAATAT,11.4 ± 0.58
12,CTTTATAAAATAAGAGTGCGTTATATTGAATTGTAT [GTGCAC_site9390],10.9 ± 0.6
13,ATAATAAATACACTAGTGCAAAATAATATATGTACT [GTGCAC_site9707],10.4 ± 0.22
14,TAAATAATTTATAAGTGTACTATTATTGCACGAATA [XGTACX_site7715],11.1 ± 0.57
15,AAGAACCATATTTAAACACACATACCTATATAAATA [CACACA_site7553],7.68 ± 0.53
16,TCCTTATAAATATATATATAATATATATATATATAT [CACACA_negctrl_site293],8.86 ± 0.2
17,TTACGCGCTTATTACACACACATACAAATAAGGATT [CACACA_site3486],8.06 ± 0.47
18,TATATATATATATAAGTGCATATAAAAATCGTTCGT,10.3 ± 0.11
19,TATATATATATATATGTGCACTGAAAGAATTATACA [GTGCAC_site9586],10.7 ± 0.13
20,TAAAATAATATTTATGTGCACATATAATTATTAATT,10.395 ± 0.007
21,ATTATCCATCAAAAGGTGCAAATTTTTAATTATAAA [GTGCAC_site9932],10.5 ± 0.49
22,TATTTTTATTATATGGTGCATATATACATACATATA,10.7 ± 0.79
23,GTAATATCAATATAAAGTACACACTATAGTATGTAT [XGTACX_site4714],7.66 ± 0.49
24,ATATATATATATATGGTGCATGAAAATTTACTTTGA,10.11 ± 0.085
